About 8,600 (12%) of roughly 69,000 compounds showed an effect of 50% or more. The full list was thinned out, with strong results kept by preference.

The subject of this experiment is Plasmodium berghei. Nature of the experiment: Screen against P. berghei liver stage (PbLuc), transformed with Luciferase, at 10uM. Type of experiment: functional, HepG2. The note with it: tested at 10 uM.
As for `CNC(=O)[C@H]1C[C@@H]2CN(C(=O)c3cccnc3)C[C@@H]2N1S(C)(=O)=O`, the INHIBITION is 10.5%. Consider `Cn1cc(C2COC3(CCN(C(=O)c4ccn(C)n4)CC3)C2)cn1` (centres undefined), for which the INHIBITION was 41.6%. Take `CNc1nc2c(c(C(=O)N3CCCC3)n1)CN(C(=O)c1cccs1)CC2`: the INHIBITION was -37.9%. `CC(C)C(=O)Nc1cccc(C(=O)Nc2ccccn2)c1`: the INHIBITION was 8.99%. Consider `CC(C)n1c(C(=O)N2CCCC2)nc2c1CCN(C)C2`, for which the INHIBITION came out at 9.79%. For the compound `COc1ccccc1C(=O)NCCC(=O)Nc1c(C)nn(C)c1C`, the INHIBITION is 51.8%. On to `Cc1cc(C2CCCN(Cc3nc(Cc4ccccc4)no3)C2)n[nH]1` (centres undefined), for which the INHIBITION is 79.7%. The result for `COCCCN1C(=O)CC[C@H]2CN(c3ccnc4ccccc34)CC[C@H]21` reads 63.9%. As to `O=C(N1CCOCC1)N1CCc2[nH]nc(COc3cccc(Cl)c3)c2C1`, the INHIBITION turned out to be 67.5%. Regarding `Cc1cc(C(=O)NCc2cccs2)nc(N2CCCC2)n1`, the INHIBITION is recorded as -2.28%. Regarding `CNC(=O)CCc1cccc(C2CCCN(c3cc(C)ncn3)C2)n1` (centres undefined), the INHIBITION stood at 44.8%. Turning to `COc1ccc(S(=O)(=O)NCCC(=O)NCc2ccoc2)cc1OC`, the INHIBITION is 3.77%. For the compound `O=C(C1CC1)N1CCC2(CC1)COCCN2Cc1ccc(F)cc1`, the INHIBITION is reported as 68.4%. The result for `CCCc1nc(CN2CCN(C(C)c3nc(C4CC4)no3)CC2)no1` (centres undefined) reads -27.8%. As to `COCCN(Cc1ccoc1)C(=O)CSc1ccc(F)cc1`, the INHIBITION amounted to 56.5%. The result for `Cc1cnccc1CN1CC[C@H](Oc2cccc(F)c2)[C@@](C)(O)C1` reads 48.6%; that for `CC(C)n1cnnc1CN(C)C(=O)c1cnn2ccccc12`, 38.2%; that for `CC(C)Cn1nc(-c2ccc(C(=O)O)cc2)cc1-c1ccc(F)cc1`, 54.3%.

For the compound `Cc1c(Cl)c(C(=O)NCc2ccc(F)cc2)nn1C`, the INHIBITION is recorded as -6.18%. Consider `Cc1cccn2c(=O)cc(CN3CCCC3Cn3cncn3)nc12` (centres undefined), for which the INHIBITION turned out to be -30.7%. Regarding `Cc1ncsc1CN1C[C@H](OCC(C)C)[C@H]2OCCC[C@H]21`, the INHIBITION came out at -37.9%. Take `CC(C)n1[nH]c(=O)c2c1NC(=O)CC2c1ccc(S(C)(=O)=O)cc1` (centres undefined): the INHIBITION was found to be -2.43%. The result for `CN(C)CC(O)Cn1cc(NCc2ccc(Br)cc2)cn1` (centres undefined) reads 33.1%; that for `CCCn1ncc(CN(Cc2cccnc2)Cc2ccsc2)c1C`, 22.9%; that for `Cc1ccsc1[C@@H]1CCN(C(=O)c2cc3ccccc3[nH]2)C[C@H]1O`, 66.9%. Take `Cc1nc(CN2CCc3cc(C(=O)O)c(N(C)C)nc3CC2)cs1`: the INHIBITION worked out at 19.4%. For `CNC(=O)N(Cc1c(F)cccc1F)C1CCCC1`, the INHIBITION is on record as 16.1%. Turning to `O=C(c1cccnc1)N1CCC2(CNS(=O)(=O)c3cnccc3O2)C1` (centres undefined), the INHIBITION is listed as 37.5%. `CCc1nc(CN2CCCN(c3nc4ccccc4o3)CC2)no1`: the INHIBITION is recorded as -8.19%. Regarding `Cc1ccc(CNC(=O)c2nc3c(o2)CN(C(=O)c2cccnc2)C3)o1`, the INHIBITION is -21.1%. Take `Cc1nc(CN(CCS(C)(=O)=O)C(C)C)no1`: the INHIBITION was 49.3%.

On to `Cc1cnc(NC(=O)c2ccc(C3CCCN3CC(C)C)s2)s1` (centres undefined), for which the INHIBITION is reported as 64%. With `O=C(c1ncccn1)N1CCC[C@]2(C[C@@H](Oc3ncccc3F)CO2)C1`, the INHIBITION was -2.17%. With `COc1cccc(CN2CCCC2c2c(C)nn(C)c2C)c1` (centres undefined), the INHIBITION stood at -14.8%. The result for `COc1ccc2c(c1)C1(CCN(Cc3cnn(C)c3)CC1)N(C)CC2` reads -72%; that for `COCCN1CCCC(Cc2ccc(N3CCOCC3)nn2)C1` (centres undefined), -0.902%; that for `CCc1cnc(NCCCN2CCC(O)CC2)nc1`, -52.7%.

`CC(=O)NCc1ccc(C(=O)Nc2ccc3c(c2)C(=O)NC3)cc1`: the INHIBITION was -20%. Turning to `COc1nc(C)c(C(=O)N2CCC(C(O)Cc3ccccc3)CC2)s1` (centres undefined), the INHIBITION turned out to be 18.5%. As for `COCCN1C(=O)[C@@H]2CC[C@H]1CN(S(=O)(=O)c1ccc(C#N)cc1)C2`, the INHIBITION amounted to 39.1%. Regarding `COc1c(CNCc2nnc3n2CCCCC3)c(C)nn1C`, the INHIBITION is reported as 31.6%. Consider `NS(=O)(=O)CC1CCCN1CCOc1ccccc1F` (centres undefined), for which the INHIBITION turned out to be 37.9%. Turning to `CCc1nc(N)nc(NCCC(=O)N2CCCC2)c1C`, the INHIBITION is recorded as 62.8%. For the compound `CN(C)c1ncc(I)c(C2CCCN2C)n1` (centres undefined), the INHIBITION turned out to be -54.1%. Consider `COCC(c1cccc(C(F)(F)F)c1)N(C)C(=O)c1ccco1` (centres undefined), for which the INHIBITION is given as 48.45%. Consider `CN1CCOCC2(CCN(Cc3ccc[nH]3)CC2)C1`, for which the INHIBITION is 18.7%. Take `COCC(=O)N1CCC(c2nc3ccc(N4CCCC4)cn3n2)CC1`: the INHIBITION is given as -18.2%. As for `Cc1nc2c(c(=O)[nH]1)CN(Cc1ccc3c(c1)CCCN3C)CC2`, the INHIBITION is on record as 30.5%.

Regarding `O=C(NCC(F)(F)F)C1CSCN1S(=O)(=O)c1cccc(F)c1` (centres undefined), the INHIBITION is on record as -16.6%.

As for `O=C(COCCOc1ccccc1)NC1CCN(C(=O)C2CC2)CC1`, the INHIBITION came out at 29.9%.

On to `CO[C@H]1CCN(Cc2ccccn2)[C@@H]2CN(Cc3ccco3)C[C@H]12`, for which the INHIBITION is -11.1%. Then `CN(C)C(=O)c1ccc(CNc2c(Cl)cccc2C#N)cc1`, with 45.2%; and `CSCc1cc(F)ccc1CNC(=O)N1CCC(CO)CC1`, with 56.6%. Take `CC(C)(C)c1cc(NC(=O)CN2CCc3cncnc3C2)on1`: the INHIBITION is -9.76%.

For the origin of these results see ChEMBL document CHEMBL4513216, “Probing the Open Global Health Chemical Diversity Library for Multistage-Active Starting Points for Next-Generation Antimalarials” (ACS Infect Dis, 2020).
